# Screening data: PubChem, National Center for Advancing Translational Sciences (NCATS)
# PI5P4Ka inh: qHTS for Inhibitors of phosphatidylinositol 5-phosphate 4-kinase (PI5P4K); PI5P4Kalpha enzyme, ADP-Glo luminescence, 60 min; hits give low values; max response, %; 1.2% of 330,000 active; AID 652105, 2013; active = max response of -50% or lower; inconclusive = between -30% and -50%; inactive = -30% or higher; note: value at the top dose of about 77 µM
#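 Luminescence from ADP-Glo served as readout of PI5P4Kalpha activity in a qHTS format. Reaction: enzyme, substrate, compound, ATP at 5 microM final, 60 min at RT.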
# USP2a inh: qHTS Assay for Inhibitors of Ubiquitin-specific Protease USP2a Using CHOP2 as the Reporter; Ubiquitin carboxyl-terminal hydrolase 2 (Homo sapiens), O75604; USP2 core, Ub-CHOP2 coupled fluorogenic reporter, 485/531; Potency, µM (top dose mostly 38.3 µM), for the others: at the top dose activity change, negative = inhibition, most hits filed as inhibitors; 0.01% of 330,000 active; AID 463254, 2010;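 note: potency is the fitted concentration of half-maximal effect; plate controls were DMSO wells for no effect and full inhibition by NEM control for full effect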
# Target sequence (O75604 whole entry, looked up): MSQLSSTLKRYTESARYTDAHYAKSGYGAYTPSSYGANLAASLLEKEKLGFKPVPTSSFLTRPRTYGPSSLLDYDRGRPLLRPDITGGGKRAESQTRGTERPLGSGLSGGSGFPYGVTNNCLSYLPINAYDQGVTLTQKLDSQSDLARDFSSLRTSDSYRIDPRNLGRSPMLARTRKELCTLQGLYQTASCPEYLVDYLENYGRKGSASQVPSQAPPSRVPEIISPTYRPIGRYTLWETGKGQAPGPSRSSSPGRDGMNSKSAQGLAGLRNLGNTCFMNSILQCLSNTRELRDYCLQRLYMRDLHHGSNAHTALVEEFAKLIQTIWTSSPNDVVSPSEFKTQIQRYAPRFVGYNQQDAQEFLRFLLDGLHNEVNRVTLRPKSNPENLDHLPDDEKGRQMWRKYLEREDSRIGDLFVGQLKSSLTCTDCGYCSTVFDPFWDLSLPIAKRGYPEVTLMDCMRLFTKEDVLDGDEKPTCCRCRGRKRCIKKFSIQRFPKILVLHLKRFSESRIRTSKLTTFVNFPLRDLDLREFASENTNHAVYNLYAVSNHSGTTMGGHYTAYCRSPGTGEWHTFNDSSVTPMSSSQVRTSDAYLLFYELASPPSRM
#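 Deubiquitinase activity read as fluorescence (485/531 nm) after Ub-CHOP2 cleavage activates the enterokinase reporter on its substrate; USP2 core 10nM, Ub-CHOP2 and substrate 25nM each, 30min compound preincubation then 60min RT; data normalized to NEM, curves fitted.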
# WRN helicase inh: qHTS for Inhibitors of WRN Helicase | AID 651768, 2012 | Bifunctional 3'-5' exonuclease/ATP-dependent helicase WRN (Homo sapiens), Q14191 | WRN helicase unwinding, fluorescent forked duplex, kinetic | 0.46% of 360,000 active | Potency, µM (titrated, usually from 114 µM), for inactives: at the highest dose activity change, negative = inhibition, usual class: inhibitors; note: potency is the fitted concentration of half-maximal effect; nearly all actives have a fitted effect of over 55% in size
#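 WRN at 20 nM final was preincubated with compound for 15 min at room temperature; reaction started with 100 nM forked duplex oligonucleotide carrying fluorophore and quencher plus 2 mM ATP (final). Unwinding followed kinetically by red fluorescence (ex 525/em 598 nm).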
# USP1-UAF1 inh: Inhibitors of USP1/UAF1: Primary Screen | Ubiquitin carboxyl-terminal hydrolase 1 (Homo sapiens), O94782 | recombinant USP1/UAF1, Ub-Rhodamine cleavage fluorescence | Potency, µM (titrated, usually from 57.1 µM), inactives show at the top dose activity change, negative = inhibition, usual class: inhibitors | 0.23% of 390,000 active | AID 743255, 2014; note: potency is the fitted concentration of half-maximal effect; nearly all actives have a fitted effect of over 60% in size
#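 In this screen, compounds sit with the deubiquitinase complex (1nM) for 15 min at room temperature before Ub-Rho is added at 150nM final. Fluorescence rise is then followed for 6 reads every 60 seconds.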
# PLK1 PBD block: qHTS for Inhibitors of PLK1-PDB (polo-like kinase 1 - polo-box domain): Primary Screen. Potency, µM, for the others: max response, negative = inhibition, actives largely listed as inhibitors. Plk1 PBD binding of FITC phosphopeptide, fluorescence polarization. 2.8% of 360,000 active. Serine/threonine-protein kinase PLK1 (Homo sapiens), P53350. AID 720504, 2013; note: potency is the fitted concentration of half-maximal effect; series mostly up to about 57 µM; nearly all actives have a fitted effect of over 65% in size
# The depositor's hits bear a star; u = inconclusive; x = no result given; [ ] = another dose, or the depositor's remark. This is a sample that favours compounds with a hit; in the whole collection about 3.3% have one here. Unless noted, calls come from the whole dose curve; as a rule, active = well fitted curve in the direction sought with a large enough effect; inconclusive = small, poorly fitted or top-dose-only effect, or another doubt; inactive = no such curve, though single readings can be large; an effect the other way counts as inactive or inconclusive. Unless noted, % is set by controls: 0 for no effect and ±100 for the full control effect.
SMILES,PI5P4Ka inh,USP2a inh,WRN helicase inh,USP1-UAF1 inh,PLK1 PBD block
O=C(CSc1nc(-c2ccccc2)ns1)N1CCOCC1,-9,4%,0%,-25%,21µM*
O=[N+]([O-])c1cc(-c2ccn[nH]2)ccc1Cl,7,-1%,10%,0%,-5%
Cc1ccc(-n2nnnc2C(=Cc2ccc(N(C)C)cc2)c2nnnn2-c2ccc(C)cc2)cc1,x,17%,4%,22µM*,-21%
Cc1ccc(NC(=O)C2CCCN(C(=O)c3ccc(Cl)cc3)C2)cc1 (centres undefined),8,1%,1%[57.1 µM],-1%,21µM*
O=[N+]([O-])c1ccccc1/C=N/n1c(-c2cccnc2)n[nH]c1=S,-3,4%,-27%,1%,-23%
CCOC(=S)N/C(=N\S(=O)(=O)c1ccc(C)cc1)c1ccccc1,x,0%,0%,-6%,24µM*
CCOC(=O)c1[nH]c(C)c(CCC(=O)Nc2ccccc2C(=O)OC)c1C,x,x,x,2%,x
CCN(CC)CCCNC(=O)CCCn1ncn2c(cc3occc32)c1=O,x,x,x,-9%,x
COc1cc([N+](=O)[O-])cc(/C=N/NC(=O)c2ccc(NC(=O)c3ccc(C)cc3)cc2)c1O,-62*,7%,-3%,-16%,-9%
COc1ccc2oc(=O)cc(-c3cc4cccc(OC)c4o3)c2c1,2,0%,-2%,u,-11%
CCCOc1ccc(C2C(=O)N(C3CCC(C)CC3)CC(=O)N2Cc2cccc(OC)c2)cc1OC (centres undefined),x,x,x,6%,x
CC(C)CC1NC(=S)N(C2CCCCC2)C1=O (centres undefined),-59*,-1%,u,-20%,3µM*
O=C(O)CCCN1C(=O)/C(=C/c2cn(-c3ccccc3)nc2-c2cccs2)SC1=S,3,30%,50µM*,u,32%
c1coc(-c2nnc3sc(C4CCCCC4)nn23)c1,-21,4%,-3%,-5%,11µM*
O=C(O)CN1C(=O)/C(=C\c2ccccc2OCc2ccc(F)cc2)SC1=S,-30,-2%,-10%[11.6 µM],-7%,27µM*
Cc1oc2c(c(=O)c1C)C(=O)CC(c1ccccc1)C2 (centres undefined),-1,-4%,-4%,0%,-2%
COc1cccc(CNC(=O)c2c(C)nn(-c3cccc(C)c3)c2-n2cccc2)c1,x,x,x,-26%,x
CCn1c(C)c(CS(=O)(=O)c2ccccc2)[nH]c1=O,3,2%,18µM*,-16%,3.4µM*
CN1CCN(S(=O)(=O)c2ccc(NC(=S)NC(=O)c3ccccc3)cc2)CC1,-15,2%,-6%,1%,27µM*
N#C/C(=C/c1ccc(Cl)cc1)c1nc(-c2ccc(Br)cc2)cs1,x,x,x,-3%,x
COc1cc(/C=C2\C(=N)N3N=CSC3=NC2=O)ccc1OS(=O)(=O)c1ccccc1[N+](=O)[O-],u,-5%,u,2%,27µM*
CC(C)(C)NC(=O)C(c1cc2ccccc2o1)n1c(=O)c(-c2ccco2)nc2ccccc21 (centres undefined),-58*,x,-9%,x,-28%
Cn1cccc1C(=O)NC(=O)COC(=O)c1cc(S(=O)(=O)N2CCCCC2)ccc1Cl,-5,0%,3%[57.1 µM],-21%,21µM*
O=C(Nc1ccc([N+](=O)[O-])cc1)C(=O)Nc1cccc(C(=O)O)c1,-60*,3%,-2%,-19%,-2%
O=C(CSc1oc(-c2ccco2)nc1S(=O)(=O)c1ccc(Cl)cc1)Nc1ccc(F)cc1,x,x,x,-13%,x
SMILES,PI5P4Ka inh,USP2a inh,WRN helicase inh,USP1-UAF1 inh,PLK1 PBD block
Cc1nnc(Nc2ccc(Cl)cc2)s1,9,2%,-22%,1%,-5%
CC(C)c1ccc(/C=N/Nc2ccc(C(=O)O)cc2)cc1,0,2%,10%,-16%,u
CCC(NC(=O)OCc1ccccc1)C(=O)Oc1ccc2ccc(=O)oc2c1 (centres undefined),-10,3%,3%,-20%,30µM*
CCCCOc1ccc(C(=O)N(Cc2ccc(N(C)C)cc2)Cc2ccco2)cc1,x,x,x,-17%,x
CCOc1ccc(Oc2nc(Nc3ccc(C)cc3)nc(N(C)C)n2)nn1,-7,2%,5%,-18%,21µM*
CN(Cc1ccccc1)C(=O)c1cccc(NC(=O)c2nsc3ccccc23)c1,x,x,x,-8%,x
COC(=O)c1ccccc1NC(=O)CSc1nc2ccccc2nc1Cc1ccc(F)cc1,x,x,x,8%,x
Cn1nnnc1SCCCNCc1cc(Br)ccc1OCc1ccccc1,x,x,x,-14%,x
COc1ccc2c(c1)c(=O)oc1c(C)c(OCC(=O)N3CCc4ccccc4C3)ccc12,-1,-1%,-10%,-21%,2%
CC(C)OCCCN1C(=O)c2[nH]nc(-c3ccccc3O)c2C1c1ccc(OCc2ccccc2)cc1 (centres undefined),x,x,x,4%,x
Cc1ccc(NC(=O)CC(C)S(=O)(=O)c2ccc3c(c2)NC(=O)CO3)cc1Cl (centres undefined),x,x,x,-8%,x
CN(C)CCCNc1c2c(nc3ccccc13)CCC2,-8,1%,-25%,-13%,27µM*
CCOc1cccc(-c2c(C(=O)N/N=C/c3ccoc3)nnn2-c2nonc2N)c1,-23,0%,-5%,-25%,30µM*
O=C1CC(c2ccccc2)CC(=O)C1Sc1ccc(Cl)cc1 (centres undefined),-14,1%,-30%,-8%,21µM*
Cn1cc(/C=C/c2cc[n+](C)cc2)c2cc(F)ccc21,-6,u,-17%,28µM*,55%
Cc1ccc(CNc2ccc3cc(S(=O)(=O)N4CCCCC4)ccc3n2)cc1,x,x,x,-9%,x
CCOC(=O)c1c(S(=O)(=O)NCC(=O)N2CCN(c3cccc(Cl)c3)CC2)c(C)n(C)c1C,x,x,x,-19%,x
Cc1ccc(NC(=O)CN2C(=O)S/C(=C/c3ccc(O)c([N+](=O)[O-])c3)C2=O)cc1C,-58*,1%,79µM*,-12%,21µM*
CNc1cnn(-c2ccccc2)c(=O)c1Cl,-28,10%,13%,0%,11µM*
Cc1cn2c(=O)cc(COC(=O)c3cccc(NC(=O)C(C)Oc4ccccc4)c3)nc2s1 (centres undefined),x,x,x,-25%,x
Cc1ccc(C)c(NC(=S)c2ccccn2)c1,3,4%,-4%,-9%,24µM*
COc1ccccc1CCNC(=O)C(=O)NCC(c1ccco1)S(=O)(=O)c1ccc(F)cc1 (centres undefined),x,x,x,-4%,x
O=C1C(Nc2cccc(O)c2)=C(N2CCCCC2)C(=O)c2ccccc21,x,2%,u,u,-19%
CC1=C(C(=O)O)N2C(=O)C(NC(=O)c3ccccc3Cl)C2SC1 (centres undefined),-27,1%,6%,-23%,u
C=CCOc1ccc(-c2n[nH]c(=S)o2)cc1,-60*,1%,-3%,-18%,-18%
Cc1cccc(NC(=S)NCCc2ccccc2)n1,-4,0%,-4%,-14%,34µM*
Cc1cc(-c2ccc(N=Nc3c(S(=O)(=O)O)cc4cc(S(=O)(=O)O)cc(N)c4c3O)c(C)c2)ccc1N=Nc1c(S(=O)(=O)O)cc2cc(S(=O)(=O)O)cc(N)c2c1O,x,10µM*,x,x,x
